About 460 (31%) of roughly 1,500 compounds were called active. The list is a sample of the results. Measured potencies and affinities stand elsewhere. Values without a mark were called inactive.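 How the source made its calls: active means viability at or below 80% at any tested concentration, marking the compound as toxic; inactive means the rest.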
experiment: THP-1 cell cytotoxicity, dose response, cytotoxicity control for Vif-APOBEC3G degradation inhibitor project, THP-1 cells (AID 1117359); conditions: THP-1 viability, CellTiter-Glo luminescence, 72 h; series mostly up to 40 µM; viability: at the top concentration

In order of falling “viability” value:
1. O=C(O)CCCCC1SCC2NC(=O)NC21 (stereo not given)  118%
2. CCCC(=O)NC(C)C(c1cccs1)N1CCN(C)CC1 (stereo not given)  117%
3. CC(C)OP(=O)(OC(C)C)C(O)c1ccc(N(C)C)cc1 (stereo not given)  111%
4. CCOC(=O)C1(C)NC(c2ccco2)C2C(=O)N(CC)C(=O)C21 (stereo not given)  110%
5. Cc1c(C(=O)O)cccc1-n1c(C)cc(/C=N/Nc2ccc([N+](=O)[O-])cn2)c1C  110%
6. O=C(CCl)N1N=C(c2ccco2)CC1c1ccco1 (stereo not given)  108%
7. COc1ccccc1NCCC(=O)OCC(=O)NCc1ccco1  108%
8. CN(C(=O)COc1ncnc2sccc12)c1ccccc1  107%
9. O=C(O)c1cc(Nc2cc(Cl)c3nonc3c2[N+](=O)[O-])ccc1O  107%
10. Fc1cc(F)cc(NC(=S)NCCCN2CCOCC2)c1  106%
11. O=C(Nc1cc(Cl)cc(Cl)c1)c1coc(=O)c(Br)c1  105%
12. O=C(C1CCC(CNc2c(N3CCCCC3)c(=O)c2=O)CC1)N1CCN(C2CCCCC2)CC1 (stereo not given)  105%
13. Cc1sc2nc(C)n(/N=C/c3ccccc3O)c(=O)c2c1C  105%
14. Nc1ccc(-c2nc3cc(N)ccc3n2CCO)cc1  104%
15. Cc1ccc(NC(=O)CSc2nc(CSc3ccc(C)cc3)cc(=O)[nH]2)cc1  103%
16. Cc1ccc(NC(=O)CNC(=O)COc2ccccc2)nc1  103%
17. Cc1nn(CC(=O)NC2CC2)c(C)c1S(=O)(=O)N(C)C  102%
18. CC(C)(C)c1cc(N/C=C\c2nnnn2-c2ccc(Br)cc2)no1  102%
19. CCOc1ccc(NC(=O)C2CCCN(S(=O)(=O)c3c(C)n[nH]c3C)C2)cc1 (stereo not given)  102%
20. COc1ccc(NC(=O)O/N=C/c2ccccc2Cl)cc1  102%
21. COc1cccc(C(=O)N2CCN(Cc3nc(CC4CC4)no3)CC2)c1  102%
22. COCCn1c(SCC(=O)Nc2ccccc2F)nc2c([nH]c3ccccc32)c1=O  102%
23. CCOc1ccccc1C(=S)NC1CCCCC1  101%
24. COC(=O)c1sccc1NC(=O)CC1C(=O)NCCN1C(=O)Nc1ccccc1 (stereo not given)  101%
25. CC1=C(C#N)C(=O)N(C2CCS(=O)(=O)C2)C(=O)/C1=C\c1ccc(C)o1 (stereo not given)  101%
26. CC(NC(=O)Nc1ccc(O)cc1)(C(F)(F)F)C(F)(F)F  99.2%
27. Cc1ccc(C)c(/C(O)=C2/C(=O)C(=O)N(CCN3CCOCC3)C2c2ccco2)c1 (stereo not given)  99.1%
28. CCCSC1=N/C(=C\c2ccc([N+](=O)[O-])o2)C(=O)S1  98.9%
29. CNc1ccc(Br)cc(C(=O)/C=C/c2ccc(OC)cc2OC)c1=O  98.3%
30. CCOC(=O)c1ccc(NC(=O)CSCc2ccco2)cc1  98.2%
31. CCOC(=O)CSc1nncc2ccc(OC)c(OC)c12  98.2%
32. O=C1NN(c2ccc(Cl)cc2)C(=O)/C1=C\c1ccc(-c2cccc(C(=O)O)c2)o1  97.9%
33. O=C(O)CC(C(=O)O)N1C(=O)/C(=C/C=C/c2ccco2)SC1=S (stereo not given)  97.4%
34. Cc1cccc(NC(=O)CNC(=O)c2cccc(-n3cccc3)c2)c1C  95.8%
35. CCCCC(O)(CCCC)C(=O)N/N=C(\C)c1ccc(Cl)cc1  95.1%
36. O=C(C1CCN(S(=O)(=O)N2CCC3(CC2)OCCO3)CC1)N1CCOCC1  94.2%
37. CN(C(=O)CSc1ncnc2sccc12)C1CCCCC1  93.3%
38. C/C(N)=C(/C#N)C(=O)CSc1nnc(Nc2c(C)cccc2C)s1  92.9%
39. CC(=O)c1c(C)[nH]c(C(=O)OCC(=O)C(C)(C)C)c1C  92.6%
40. CCn1c(SC(C)C)nnc1-c1cc(-c2ccccc2)sc1N  92.6%
41. CCC(=O)Nc1ccc(S(=O)(=O)NC[C@H]2O[C@@H](n3cc(C)c(=O)[nH]c3=O)C[C@@H]2O)cc1  92.5%
42. NC(=O)c1ccc(N2CCN(c3ccc(O)cc3)CC2)c([N+](=O)[O-])c1  92%
43. c1coc(CNc2nc(-c3cccs3)cs2)c1  91.9%
44. C=C(C)C(=O)Nc1cccc(C2=NOC3(C2)C[C@@H](C(N)=O)N(C(=O)c2cc([N+](=O)[O-])cc([N+](=O)[O-])c2)C3)c1 (stereo not given in full)  91.8%
45. CCOc1ccccc1N1C(=O)CC(Nc2ccc(N3CCOCC3)cc2)C1=O (stereo not given)  91.4%
46. CC(=O)N1CCN(c2ccc(NCc3ccccc3)cc2)CC1  90%
47. O=C(O)CCCNc1cc(N2CCC3(CC2)OCCO3)c2noc3c2c1C(=O)c1ccccc1-3  89.7%
48. Cc1ccc(Oc2ccc(/C=N/O)cn2)cc1  89.2%
49. Cc1cc(C)cc(NCCC#N)c1  88.6%
50. O=C1OC(c2ccc(F)cc2)=C/C1=C\c1ccc([N+](=O)[O-])o1  88%
51. C=C(C)C1CC=C(C)/C(=N\NC(=O)CCC(=O)Nc2ccc(C)c(C)c2)C1 (stereo not given)  87.5%
52. CC(C)C1Nc2ccc(C(=O)O)cc2C2C=CCC21 (stereo not given)  87.3%
53. COc1cc([N+](=O)[O-])c(N2CCOCC2)c([N+](=O)[O-])c1OC  87%
54. CC1CCN(Cc2c(O)ccc3c2O/C(=C\c2ccco2)C3=O)CC1  85.3%
55. N#C/C(=C/c1ccc(Br)o1)C(N)=S  85.2%
56. Cc1cccc(/C=C(\C(=O)O)c2ccc(S(=O)(=O)N3CCCC3)s2)c1  85.2%
57. COc1ccc(C(=O)O)cc1S(=O)(=O)N1CCCc2ccccc21  84.4%
58. O=C1CC(c2ccco2)CC(O)=C1C=NCC1CCNCC1 (stereo not given)  84%
59. COc1cc2c(cc1N)-c1ccc(N)cc1C2  84%
60. CCOC(=O)C(C#N)(Cc1ccc2ccccc2n1)Cc1ccc2ccccc2n1  83.9%
61. C[c-]1[c-](C)[c-](C)[c-](C)[c-]1C.[Fe].c1cc2nccc(N3CCCC3)[c-]2c1 (stereo not given)  83.7%
62. O=C1/C(=C/C=C/c2ccco2)SC(=S)N1c1ccc(O)cc1  83.6%
63. COc1ccc(N(CC(=O)NCCC2=CCCCC2)S(=O)(=O)c2ccccc2)cc1  83.4%
64. S=c1[nH]nc(COc2ccc(Cl)cc2)n1Cc1ccccc1  83.4%
65. CC(C)(C)C1CCC(OC(=O)C[N+]2(C)CCCCC2)CC1 (stereo not given)  82.8%
66. N#Cc1c(-c2ccccc2)nc2n1CCS2  82.6%
67. CCCOC(=O)Nc1sc2c(c1C(=O)OCC)CCC2  82.4%
68. CC(=O)Nc1ccc(C(=O)Nc2cccc(-c3cnc4ccccc4n3)c2)cc1  81.6%
69. Cc1ccc(S(=O)(=O)Cn2nnnc2C(CC(C)C)N2CCN(C)CC2)cc1 (stereo not given)  81.4%
70. CCOC(=O)C1=C(O)/C(=C\c2ccc(CNC(=O)C(=O)Nc3ccccc3)o2)N=C1C  80.2%

Source: PubChem BioAssay AID1117359 (Southern Research Institute, 2015)
